Measurements taken from ChEMBL document CHEMBL1157539, “Thousands of chemical starting points for antimalarial lead identification” (Nature, 2010).

Tests used:
Assay type in all cases: functional
Plasmodium falciparum [1] = experiment: GSK_TCMDC: Inhibition of Plasmodium falciparum 3D7 in whole red blood cells, using parasite LDH activity as an index of growth. Test compounds present at 2uM
Plasmodium falciparum [2] = experiment: GSK_TCMDC: Inhibition of Plasmodium falciparum Dd2 in whole red blood cells, using parasite LDH activity as an index of growth. Test compounds present at 2uM
HepG2 = experiment: GSK_TCMDC: Percent inhibition of human HepG2 cell line. Test compounds present at 10uM.

| Structure (SMILES) | Inhibition (Plasmodium falciparum [1]) | Inhibition (Plasmodium falciparum [2]) | Inhibition (HepG2) |
| --- | --- | --- | --- |
| COc1ccccc1CN1CCC(CNC(=O)c2cc(-c3cccc(C(F)(F)F)c3)cs2)C1.O=C(O)C(F)(F)F (centres undefined) | 84% | 1% | 25% |
| O=C(Nc1cccc(-c2nn3ccccc3c2-c2ccnc(Nc3ccc(Cc4ccncc4)cc3)n2)c1)c1c(F)cccc1F | 97% | 97% | 43% |
| CCc1cn2c3c(cc(C(=O)N[C@@H](Cc4ccccc4)[C@H](O)CN[C@@H](C)CC)cc13)N(C)S(=O)(=O)CC2.O=CO | 99% | 98% | 2% |
